# According to the supplement of paper PMC8728848:
# This is one part of a sample in which the strongest signals are shown more often than they occur.
# Legend:
# Test in all cases: glycan array binding signal (z-score within array); higher = stronger binding
# Details in all cases: glycan notation: IUPAC condensed, linker removed
# [1] = target: Fuc(a1-2)Gal(b1-3)[Fuc(a1-4)]GlcNAc(b1-3)[Fuc(a1-3)[Gal(b1-4)]GlcNAc(b1-6)]Gal(b1-4)Glc
# Method in brief: (§1)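 Negative Z-scores can be read as non-binding. The Z-score is calculated within each array and then averaged across arrays of one protein sequence at different concentrations or buffers and across linkers. Arrays, 3228 in all, were curated from the Consortium for Functional Glycomics database and kept only where the protein sequence was available.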
# [2] = target: Fuc(a1-2)Gal(b1-4)GlcNAc6S
# Method in brief: as §1
# Fuc(a1-2)[Gal(a1-3)]Gal = target: Fuc(a1-2)[Gal(a1-3)]Gal
# Method in brief: as §1
# [3] = target: Fuc(a1-3)[Gal(b1-4)]GlcNAc(b1-2)Man(a1-3)[Fuc(a1-3)[Gal(b1-4)]GlcNAc(b1-2)Man(a1-6)]Man(b1-4)GlcNAc(b1-4)GlcNAc
# Method in brief: as §1
# [4] = target: Gal(a1-3)Gal(b1-4)[Fuc(a1-3)]GlcNAc(b1-2)Man(a1-3)[Gal(a1-3)Gal(b1-4)[Fuc(a1-3)]GlcNAc(b1-2)Man(a1-6)]Man(b1-4)GlcNAc(b1-4)GlcNAc
# Method in brief: as §1
# [5] = target: Gal(a1-4)Gal(b1-4)GlcNAc(b1-2)Man(a1-3)[Gal(a1-4)Gal(b1-4)GlcNAc(b1-2)Man(a1-6)]Man(b1-4)GlcNAc(b1-4)GlcNAc
# Method in brief: as §1
# Gal(b1-3)Gal = target: Gal(b1-3)Gal
# Method in brief: as §1
# [6] = target: Gal(b1-3)GalNAc(a1-3)[Fuc(a1-2)]Gal(b1-4)Glc
# Method in brief: as §1
# [7] = target: Gal(b1-3)GlcNAc(b1-2)Man(a1-3)[Gal(b1-3)GlcNAc(b1-2)Man(a1-6)]Man(b1-4)GlcNAc(b1-4)GlcNAc
# Method in brief: as §1
# [8] = target: Gal(b1-3)GlcNAc(b1-3)Gal(b1-4)Glc
# Method in brief: as §1
# [9] = target: Gal(b1-4)GlcNAc(b1-2)Man(a1-3)[Man(a1-6)]Man(b1-4)GlcNAc(b1-4)GlcNAc
# Method in brief: as §1
# [10] = target: Gal(b1-4)GlcNAc(b1-2)[Gal(b1-4)GlcNAc(b1-4)]Man(a1-3)[Gal(b1-4)GlcNAc(b1-2)Man(a1-6)]Man(b1-4)GlcNAc(b1-4)GlcNAc
# Method in brief: as §1
# Gal6S(b1-4)Glc6S = target: Gal6S(b1-4)Glc6S
# Method in brief: as §1
# GlcNAc(b1-3)Gal = target: GlcNAc(b1-3)Gal
# Method in brief: as §1
# [11] = target: Man(a1-2)Man(a1-2)Man(a1-3)Man
# Method in brief: as §1
# [12] = target: Man(a1-2)Man(a1-2)Man(a1-6)[Man(a1-3)]Man
# Method in brief: as §1
# Man(a1-2)Man(a1-3)Man = target: Man(a1-2)Man(a1-3)Man
# Method in brief: as §1
# [13] = target: Man(a1-2)Man(a1-3)[Man(a1-2)Man(a1-6)]Man
# Method in brief: as §1
# [14] = target: Man(a1-2)Man(a1-3)[Man(a1-2)Man(a1-6)]Man(a1-6)[Man(a1-2)Man(a1-2)Man(a1-3)]Man
# Method in brief: as §1
# [15] = target: Man(a1-2)Man(a1-6)[Man(a1-3)]Man(a1-6)[Man(a1-2)Man(a1-2)Man(a1-3)]Man
# Method in brief: as §1
# Man(a1-3)[Man(a1-6)]Man = target: Man(a1-3)[Man(a1-6)]Man
# Method in brief: as §1
# [16] = target: Man(a1-3)[Man(a1-6)]Man(b1-4)GlcNAc(b1-4)GlcNAc
# Method in brief: as §1
# [17] = target: Neu5Ac(a2-3)Gal(b1-3)[Fuc(a1-4)]GlcNAc
# Method in brief: as §1
# [18] = target: Neu5Ac(a2-3)Gal(b1-4)GlcNAc
# Method in brief: as §1
# [19] = target: Neu5Ac(a2-3)Gal(b1-4)[Fuc(a1-3)]GlcNAc(b1-3)Gal
# Method in brief: as §1
# [20] = target: Neu5Ac(a2-3)[GalNAc(b1-4)]Gal(b1-4)Glc
# Method in brief: as §1
# [21] = target: Neu5Ac(a2-6)Gal(b1-4)GlcNAc(b1-2)Man(a1-6)Man(b1-4)GlcNAc(b1-4)GlcNAc
# Method in brief: as §1
# [22] = target: Neu5Ac(a2-6)Gal(b1-4)GlcNAc(b1-3)Gal(b1-4)GlcNAc(b1-3)Gal(b1-4)GlcNAc
# Method in brief: as §1
# [23] = target: Neu5Ac(b2-6)Gal(b1-4)GlcNAc
# Method in brief: as §1
# [24] = target: Neu5Gc(a2-3)Gal(b1-3)[Fuc(a1-4)]GlcNAc
# Method in brief: as §1
binder,measurement,setting,value
"ZG-16 (Homo sapiens), O60844 (protein) IQARSSSYSGEYGSGGGKRFSHSGNQLDGPITALRVRVNTYYIVGLQVRYGKVWSDYVGGRNGDLEEIFLHPGESVIQVSGKYKWYLKKLVFVTDKGRYLSFGKDSGTSFNAVPLHPNTVLRFISGRSGSLIDAIGLHWDVYPTSCSRCSRGSDDDDKAEPRGPTIKPCPPCKCPAPNLLGGPSVFIFPPKIKDVLMISLSPIVTCVVVDVSEDDPDVQISWFVNNVEVHTAQTQTHREDYNSTLRVVSALPIQHQDWMSGKEFKCKVNNKDLPAPIERTISKPKGSVRAPQVYVLPPPEEEMTKKQVTLTCMVTDFMPEDIYVEWTNNGKTELNYKNTEPVLDSDGSYFMYSKLRVEKKNWVERNSYSCSVVHEGLHNHHTTKSFSRTPGKRTYHHHHHHARKLTR",glycan array binding signal (z-score),[1],-0.196
same,glycan array binding signal (z-score),[2],-0.185
same,glycan array binding signal (z-score),Fuc(a1-2)[Gal(a1-3)]Gal,-0.217
same,glycan array binding signal (z-score),[3],0.273
same,glycan array binding signal (z-score),[4],-0.158
same,glycan array binding signal (z-score),[5],-0.205
same,glycan array binding signal (z-score),Gal(b1-3)Gal,-0.222
same,glycan array binding signal (z-score),[6],-0.193
same,glycan array binding signal (z-score),[7],-0.189
same,glycan array binding signal (z-score),[8],-0.226
same,glycan array binding signal (z-score),[9],-0.146
same,glycan array binding signal (z-score),[10],-0.166
same,glycan array binding signal (z-score),Gal6S(b1-4)Glc6S,-0.16
same,glycan array binding signal (z-score),GlcNAc(b1-3)Gal,-0.231
same,glycan array binding signal (z-score),[11],8.34
same,glycan array binding signal (z-score),[12],5.61
same,glycan array binding signal (z-score),Man(a1-2)Man(a1-3)Man,9.52
same,glycan array binding signal (z-score),[13],3.69
same,glycan array binding signal (z-score),[14],1.94
same,glycan array binding signal (z-score),[15],5.95
same,glycan array binding signal (z-score),Man(a1-3)[Man(a1-6)]Man,4.25
same,glycan array binding signal (z-score),[16],-0.183
same,glycan array binding signal (z-score),[17],-0.202
same,glycan array binding signal (z-score),[18],-0.209
same,glycan array binding signal (z-score),[19],-0.127
same,glycan array binding signal (z-score),[20],-0.21
same,glycan array binding signal (z-score),[21],-0.209
same,glycan array binding signal (z-score),[22],-0.182
same,glycan array binding signal (z-score),[23],-0.221
same,glycan array binding signal (z-score),[24],-0.132
